Reference: PubChem BioAssay (NCI)
About 83,000 compounds went through this panel and 20% of them were active in at least one assay; those are over-represented in the sample as a whole.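 Negative percent growth values reflect cell death: -40 means 40% of the cells present at the start died, and -100 means all died.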 Values without a mark were called inactive. Activity calls are given as the source filed them. Rule for the calls: active = growth percent below 10; inactive = the rest.

How the values were obtained:
Experiment in all cases: NCI-60 one-dose screen, 48 h (100 = growth as untreated, 0 = no growth, -100 = all killed)
Conditions in all cases: 10 µM unless noted
SK-MEL-2 melanoma = test system: SK-MEL-2 melanoma
EKVX NSCLC = test system: EKVX NSCLC
SN12C renal = test system: SN12C renal
UO-31 renal = test system: UO-31 renal
TK-10 renal = test system: TK-10 renal
ACHN renal = test system: ACHN renal
CAKI-1 renal = test system: CAKI-1 renal
A498 renal = test system: A498 renal
CCRF-CEM leukemia = test system: CCRF-CEM leukemia
MOLT-4 leukemia = test system: MOLT-4 leukemia

Row | SMILES | growth (SK-MEL-2 melanoma) | growth (EKVX NSCLC) | growth (SN12C renal) | growth (UO-31 renal) | growth (TK-10 renal) | growth (ACHN renal) | growth (CAKI-1 renal) | growth (A498 renal) | growth (CCRF-CEM leukemia) | growth (MOLT-4 leukemia)
1 | COc1ccc(CCN2CCCn3c2nc2ccccc2c3=O)cc1 | 51.1% | 45.7% | 45% | 41.1% | 69.3% | 40.4% | 41.7% | -3.97% (active) | 21.1% | 18.5%
2 | COc1c2ccccc2c(OC)c2[nH]c(=O)ccc12 | 64.2% | 27.8% | 40.5% | 59.9% | 110% | 65.1% | 81% | 48.3% | -58.7% (active) | 69.4%
3 | CN1C2CCC1/C(=C\c1ccc(Cl)cc1)C1=C2[C@@H](c2ccc(Cl)cc2)C(C#N)=C(N)O1 (stereo not given in full) | 84.6% | 75.7% | 94% | 65.6% | 97% | 93.9% | 76% | 80% | 77.2% | 57.6%
4 | Cc1cc(N/N=C/c2nc(-c3ccc(Cl)cc3)oc2C)c2cc(Br)ccc2n1 | 108% | 86.4% | 20.5% | 55.9% | 25.2% | 75.8% | 90% | 92.6% | 4.11% (active) | 15%
5 | CNC(=O)c1cc(Oc2ccc3nc(NC(=O)Nc4ccc(CN5CCOCC5)c(C(F)(F)F)c4)sc3c2)ccn1 | 32.9% | 25.4% | 27.8% | 26.6% | 43.9% | 16.2% | 19.4% | 9.05% (active) | 17.7% | 3.75% (active)
6 | O=C1c2ccccc2-c2nccc3cc(Cl)nc1c23 | 22.2% | -17.3% (active) | -30.7% (active) | -18.5% (active) | 61.1% | -46.4% (active) | 32.9% | 90.2% | 19.4% | 26%
7 | Cn1c2c(Cl)c(Cl)ccc2c2ccn3c(=O)c4ccccc4nc3c21 | 107% | 80.8% | 104% | 70.1% | 162% | 93% | 89.1% | 120% | 80.8% | 94.7%
8 | COc1cc(NC(N)=NCC(C)(C)COc2ccc(C(F)(F)F)cc2)cnc1C#N | 77.3% | 70.5% | 66.8% | 29.8% | 62.5% | 62.9% | 62.8% | 45.9% | 56% | 15.6%
9 | C[C@@H]1CC[C@@H]2[C@@H]1[C@H](OC(=O)/C=C/c1ccccc1)[C@]1(C3CCCCC3)C[C@@H](OC(=O)CO)[C@@]2(C)O1 | 92.3% | 68.6% | 16.6% | -51.7% (active) | 93.1% | 14.8% | 16.4% | -31.7% (active) | 62.8% | 61.6%
10 | CN1CCN(Cc2ccc(NC(=O)c3cncc(C#Cc4cncc5nccnc45)c3)cc2C(F)(F)F)CC1 | -13.2% (active) | 71.2% | 31.7% | 20.4% | 96% | 24% | 22.2% | 21.4% | 58.2% | 37%
11 | CN(C)c1ccc(/C=C\C2=[N+](C)c3ccccc3C2(C)C)cc1 | -3.85% (active) | 8.84% (active) | -1.45% (active) | 55% | 27.8% | 4.49% (active) | 13.4% | 48.2% | 14.6% | 15.7%
12 | O=C(O)c1c([N+](=O)[O-])cnc2ccccc12 | 102% | 58.2% | 97.2% | 64.9% | 102% | 111% | 98% | 118% | 127% | 105%
13 | COCCOC(=O)C1=C(C)NC(=S)NC1c1ccc2c(c1)OCO2 (stereo not given) | 93% | 105% | 104% | 87.8% | 104% | 106% | 99.8% | 96.1% | 104% | 96.9%
14 | C=C1CC[C@@H]2[C@](C)(COC(C)=O)[C@H](OC(C)=O)CC[C@@]2(C)[C@@H]1CC(Nc1ccc(S(=O)(=O)Nc2ccc(Cl)nn2)cc1)C1=CCOC1=O (stereo not given in full) | 58.3% | 87.3% | -27.6% (active) | 18.4% | 69.8% | 16.1% | 31.8% | 89% | -10.3% (active) | 0.401% (active)
15 | CCOC(=O)c1cnc2ccc(OC)cc2c1Nc1cccc(S(=O)(=O)NC)c1 | 102% | 104% | 92.9% | 93.6% | 110% | 91.5% | 89.4% | 95.9% | 93% | 99.2%
16 | O=C1O[C@H]([C@H](O)CO)C(O)=C1O | 104% | 110% | 104% | 99.8% | 104% | 93.9% | 87.1% | 94.3% | 109% | 107%
17 | OC(c1cc(-c2ccccc2)nc2ccc(Cl)cc12)C1CCCCN1 (stereo not given) | 89.2% | 63% | 66.3% | 20.5% | 71.3% | 22.1% | 34.3% | 64.6% | 64.6% | 27.5%
18 | Nc1cccc(-c2nc3sccn3c2-c2ccnc(NCCCNS(=O)(=O)c3ccc(C(F)(F)F)cc3)n2)c1 | -21.7% (active) | 21.1% | 12.8% | -8.25% (active) | 47.5% | 6.33% (active) | 18.3% | 11.2% | 6.17% (active) | -29.6% (active)
19 | COc1ccc(-c2nn(-c3ccccc3)cc2/C=C2\SC(=O)NC2=O)cc1 | 100% | 85.2% | 90.8% | 80% | 99.7% | 96% | 83.2% | 72% | 91.9% | 96.4%
20 | CCOC(=O)c1c2c(n3ccc(NC(=O)CCN4CCCCC4)cc13)C(=O)c1ncccc1C2=O | 52.1% | 67.9% | 30.2% | 10.3% | 54% | -52.5% (active) | 16.9% | 58.5% | -22.9% (active) | -25.9% (active)
21 | CCCCCCCCCCCCCCCCCCNC(=O)[C@H]1CSC(c2ccc(OC)c(F)c2)N1 (stereo not given in full) | -54.1% (active) | 17.5% | -80.7% (active) | 66.6% | 59.5% | 87.8% | 52.9% | 64.9% | -14.4% (active) | 10% (active)
22 | CN1CCN(Cc2ccc(NC(=O)c3cncc(C#Cc4cnc(N)c5cccnc45)c3)cc2C(F)(F)F)CC1 | -27.1% (active) | 14.1% | 11.6% | 2.87% (active) | 50.1% | 6.51% (active) | 1.93% (active) | -27.5% (active) | 16.9% | 18.1%
23 | CSc1nc2sc3c(c2c(=O)n1-c1ccc(C(C)C)cc1)CCC(=O)C3 | 63.8% | 23.1% | 6.68% (active) | -67.2% (active) | 7.34% (active) | -19.9% (active) | -9.77% (active) | 96.3% | -11.8% (active) | -12.6% (active)
24 | CC/C=C\C[C@H](O)C/C=C1/C(=O)C=C[C@@H]1C/C=C\CCCC(=O)NC(C)C | 28.8% | 28.4% | -11.1% (active) | -61.8% (active) | -0.347% (active) | -82.5% (active) | -0.696% (active) | 98.5% | -13% (active) | -17.7% (active)
25 | COc1ccc(-n2c(C)nc3c(c(C)nn3-c3ccccc3)c2=O)cc1 | 36.4% | 32% | 42% | 44.3% | 55.4% | 29.2% | 34.4% | -27.8% (active) | 8.6% (active) | 12.2%
26 | Clc1cccc(Nc2nc(Nc3cnc4ccccc4c3)c3[nH]cnc3n2)c1 | 81.1% | 41.3% | 61.2% | 60.7% | 114% | 73.5% | 59% | 60% | 84.8% | 90.6%
27 | O=C1/C(=C/c2ccccc2)CN(CCC(=O)N2C/C(=C\c3ccccc3)C(=O)/C(=C/c3ccccc3)C2)C/C1=C\c1ccccc1 | 92.1% | 63.6% | 68.3% | 47.7% | 98.5% | 62.1% | 61.7% | 60.8% | 9.77% (active) | 29.5%
